The record followed here is PubChem BioAssay (NCI).

Some test systems named below: SR leukemia; RPMI-8226 leukemia; OVCAR-8 ovarian; OVCAR-5 ovarian; OVCAR-4 ovarian; IGROV1 ovarian; OVCAR-3 ovarian; HS 578T breast; NCI/ADR-RES ovarian.
Holding throughout (assay): NCI-60 one-dose screen, 48 h (100 = growth as untreated, 0 = no growth, -100 = all killed)
Holding throughout (conditions): 10 µM unless noted

SMILES strings stand for the structures. The panel holds about 83,000 compounds, 20% with a hit somewhere; the sample as a whole holds those more often.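 Single-concentration screen, 48 h exposure, 96-well plates. Endpoint: percent growth. Below 10 = active.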 Values without a mark were called inactive. Active and inactive are the calls of the source.

Regarding `O=C(Nc1ccc(Cl)c(Cl)c1)NS(=O)(=O)c1cnccc1Oc1ccc(F)cc1`, the growth is 51.2% with SR leukemia; -40.7% (active) in the experiment on RPMI-8226 leukemia; 55.4% in the experiment with OVCAR-8 ovarian; 82.7% in the experiment with OVCAR-5 ovarian; 52% in the experiment with OVCAR-4 ovarian; 71.7% with IGROV1 ovarian. The values for the growth in the experiment with OVCAR-3 ovarian, in the experiment on HS 578T breast and in the experiment with NCI/ADR-RES ovarian were 8.22% (active), 86% and 53.3%, respectively.

For the compound `Cc1ccc(-c2cc3nc(C(Cl)Cl)nc(-c4cccnc4)n3n2)cc1`, the growth was 14.6% with SR leukemia; 16.5% in the experiment on RPMI-8226 leukemia; 22.7% with OVCAR-8 ovarian; 24.2% in the experiment on OVCAR-5 ovarian; 9.57% (active) with OVCAR-4 ovarian; 33.6% with IGROV1 ovarian. Moreover, the growth is -40.7% (active) in the experiment with OVCAR-3 ovarian, 28.3% in the experiment on HS 578T breast and -3.44% (active) in the experiment on NCI/ADR-RES ovarian.

Turning to `Clc1cc(Cl)cc(-c2ccc(-c3ccc(/C=N/NC4=NCCN4)cc3)s2)c1`, the growth with SR leukemia was 8.3% (active); in the experiment on RPMI-8226 leukemia it was 9.95% (active); in the experiment with OVCAR-8 ovarian, 85%; in the experiment with OVCAR-5 ovarian it was 95.2%; in the experiment with OVCAR-4 ovarian, 81%; with IGROV1 ovarian it was 43.3%. The growth in the experiment with OVCAR-3 ovarian is 14.2%; with HS 578T breast it was 82.1%; in the experiment on NCI/ADR-RES ovarian, 45.6%.

Take `CCNc1nc(S(=O)(=O)CC)nc2ccccc12`: the growth is 84.5% in the experiment with SR leukemia; 87.5% in the experiment with RPMI-8226 leukemia; 99.8% in the experiment on OVCAR-8 ovarian; 104% in the experiment on OVCAR-5 ovarian; 99.7% in the experiment on OVCAR-4 ovarian; 104% in the experiment on IGROV1 ovarian. Moreover, the results for the growth in the experiment on OVCAR-3 ovarian, in the experiment with HS 578T breast and with NCI/ADR-RES ovarian were 98%, 93.6% and 111%, respectively.

Turning to `N=C(N)c1ccc(-c2cc(Cl)cc(Cl)c2)cn1`, the growth is 55% with SR leukemia; 82.8% in the experiment on RPMI-8226 leukemia; 99.2% in the experiment with OVCAR-8 ovarian; 89.4% in the experiment with OVCAR-5 ovarian; 97.1% in the experiment with OVCAR-4 ovarian; 89.1% in the experiment on IGROV1 ovarian. Further, the results for the growth in the experiment with OVCAR-3 ovarian, in the experiment with HS 578T breast and in the experiment on NCI/ADR-RES ovarian were 97.4%, 87.2% and 94.2%, respectively.

For `O=C1NC(=C(Cl)Cl)/C(=N/S(=O)(=O)N2CCC(C3(C(F)(F)F)N=N3)CC2)N1`, the growth in the experiment on SR leukemia is 13.3%; in the experiment with RPMI-8226 leukemia, 23.9%; in the experiment on OVCAR-8 ovarian, 96.2%; in the experiment on OVCAR-5 ovarian, 105%; with OVCAR-4 ovarian, 98.1%; in the experiment on IGROV1 ovarian it was 43.5%. In addition, the growth in the experiment on OVCAR-3 ovarian was 40%; with HS 578T breast, 95.8%; in the experiment with NCI/ADR-RES ovarian, 106%.

Take `CCCCCCCCCCCCNC(=O)[C@H]1CSC(c2cc(Br)cs2)N1` (stereo not given in full): the growth was -31.3% (active) in the experiment with SR leukemia; 37.7% in the experiment with RPMI-8226 leukemia; -64.8% (active) in the experiment with OVCAR-8 ovarian; 9.52% (active) with OVCAR-5 ovarian; -72.4% (active) in the experiment on OVCAR-4 ovarian; -54.1% (active) with IGROV1 ovarian. For the same compound, the growth is -50.8% (active) in the experiment on OVCAR-3 ovarian, -41.2% (active) with HS 578T breast and -22.3% (active) in the experiment with NCI/ADR-RES ovarian.

Consider `CC(=O)Nc1ccc(S(=O)(=O)n2ccc(-c3ccc4c(c3)CCC(C)(C)O4)n2)cc1`, for which the growth in the experiment with SR leukemia is 56.4%; in the experiment with RPMI-8226 leukemia it was 43.7%; in the experiment with OVCAR-8 ovarian it was 69.4%; in the experiment on OVCAR-5 ovarian, 96.3%; with OVCAR-4 ovarian, 46.2%; in the experiment with IGROV1 ovarian, 68%. In addition, the growth in the experiment with OVCAR-3 ovarian is 74.4%; in the experiment on HS 578T breast it was 102%; in the experiment on NCI/ADR-RES ovarian, 56.9%.

`Cc1cc(N/N=C/c2nc(-c3ccccc3)oc2C)c2cc(Br)ccc2n1`: the growth with SR leukemia was -4.64% (active); in the experiment on RPMI-8226 leukemia it was 11.9%; in the experiment on OVCAR-8 ovarian, 42.5%; in the experiment on OVCAR-5 ovarian it was 96.3%; in the experiment on OVCAR-4 ovarian, 1.21% (active); in the experiment with IGROV1 ovarian, 78.6%. The growth was 109% with OVCAR-3 ovarian, 85.8% in the experiment on HS 578T breast and 78.9% in the experiment on NCI/ADR-RES ovarian.

With `O=C(Nc1ccc(NCCN2CCOCC2)nc1)c1ccc([N+](=O)[O-])cc1`, the growth with SR leukemia was 113%; in the experiment on RPMI-8226 leukemia it was 107%; with OVCAR-8 ovarian, 96.2%; in the experiment with OVCAR-5 ovarian, 105%; in the experiment on OVCAR-4 ovarian, 103%; in the experiment on IGROV1 ovarian, 121%. For the same compound, the results for the growth in the experiment on OVCAR-3 ovarian, in the experiment with HS 578T breast and with NCI/ADR-RES ovarian were 114%, 104% and 105%, respectively.

In the case of `C=CCSc1n[nH]c(-c2cccs2)n1`, the growth is 91% in the experiment with SR leukemia; 103% with RPMI-8226 leukemia; 102% in the experiment on OVCAR-8 ovarian; 98.2% in the experiment with OVCAR-5 ovarian; 107% in the experiment with OVCAR-4 ovarian; 15.8% in the experiment with IGROV1 ovarian. Also, the figures for the growth with OVCAR-3 ovarian, in the experiment on HS 578T breast and in the experiment on NCI/ADR-RES ovarian were 115%, 101% and 102%, respectively.

As for `N=C(N)c1ccc(-c2ccc(-c3ccc(-c4cccs4)s3)s2)cc1`, the growth was 81.6% in the experiment with SR leukemia; 61% in the experiment with RPMI-8226 leukemia; 101% in the experiment with OVCAR-8 ovarian; 97.8% with OVCAR-5 ovarian; 90.7% with OVCAR-4 ovarian; 96.2% in the experiment on IGROV1 ovarian. Moreover, the growth with OVCAR-3 ovarian is 94.7%; in the experiment with HS 578T breast, 99.3%; with NCI/ADR-RES ovarian it was 98.6%.

With `Cc1[nH]c2ccc(F)cc2c1CCNC(=O)C1CCN(C(=O)c2ccccc2)CC1`, the growth in the experiment on SR leukemia is 97.3% [25 µM]; with RPMI-8226 leukemia, 10% [25 µM]; in the experiment on OVCAR-8 ovarian, 93.3% [25 µM]; with OVCAR-5 ovarian, 95.1% [25 µM]; with OVCAR-4 ovarian it was 78.6% [25 µM]; in the experiment with IGROV1 ovarian it was 82.5% [25 µM]. Moreover, the growth in the experiment on OVCAR-3 ovarian is 98.2% [25 µM]; in the experiment on HS 578T breast, 87.7% [25 µM]; with NCI/ADR-RES ovarian, 95.5% [25 µM].

As to `Cc1ccc(-c2nc(C(Cl)Cl)n3nc(-c4ccccc4)cc3n2)cc1`, the growth in the experiment with SR leukemia is 87.6%; with RPMI-8226 leukemia, 2.55% (active); in the experiment on OVCAR-8 ovarian, 35.3%; with OVCAR-5 ovarian, 120%; with OVCAR-4 ovarian it was 48%; in the experiment on IGROV1 ovarian, 56.4%. Moreover, the values for the growth with OVCAR-3 ovarian, in the experiment with HS 578T breast and with NCI/ADR-RES ovarian were -83.7% (active), 31.5% and 18.8%, respectively.

As to `COc1ccc(S(=O)(=O)n2ccc(-c3ccc4c(c3)CCC(C)(C)O4)n2)cc1OC`, the growth with SR leukemia is 60.2%; with RPMI-8226 leukemia it was 59%; with OVCAR-8 ovarian, 74.6%; with OVCAR-5 ovarian, 105%; with OVCAR-4 ovarian, 46%; in the experiment with IGROV1 ovarian, 84.3%. Also, the growth in the experiment with OVCAR-3 ovarian was 70.9%; with HS 578T breast, 91.5%; in the experiment on NCI/ADR-RES ovarian, 56.5%.
